Results reported in PubChem BioAssay (NCATS).
Results filed as inconclusive are left out. The source made the active and inactive calls. The call rests on the fitted dose curve; in most records, active means well fitted curve in the direction sought with a large enough effect; inconclusive means small, poorly fitted or top-dose-only effect, or another doubt; inactive means no such curve, though single readings can be large; an effect the other way counts as inactive or inconclusive.

Tests used:
NIH3T3 [1] = experiment: Cytotoxic Profiling of Annotated Libraries Using Quantitative High-Throughput Screening (AID 1296008); settings: Five cell lines viability, CellTiter-Glo ATP luminescence, 48-72 h; max response: stronger effect = lower value; further: nearly all actives have a fitted effect of over 60% in size
Procedure, shortened: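 Compounds were pin-transferred onto cells and incubated 48 or 72 hr at 37 degree Celsius, 95% humidity. CellTiter-Glo was added, plates sat 10 min at room temperature, then ATP-coupled luminescence was imaged as the viability read-out.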

HACAT = experiment: qHTS assay to identify novel small-molecules to repurpose for Merkel cell carcinoma treatment (AID 1296009); settings: MCC and control cell lines, CellTiter-Glo viability, 72 h; at 44.8 µM (top of the series) unless noted; further: nearly all actives have a fitted effect of over 60% in size; further: potency means the concentration at half of the fitted maximal effect
Procedure, shortened: (§1)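 Cells exposed to NPC (8-point) and MIPE (11-point) compound dilutions for 72 hr at 37 degree celsius; viability read by CellTiter-Glo luminescence, normalized to no-cell and DMSO in-plate controls.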

HEK293T [2] = experiment: as above; settings: MCC and control cell lines, CellTiter-Glo viability, 72 h; at 44.8 µM (top of the series) unless noted
Procedure, shortened: as §1

MCC-13 = experiment: as above; settings: MCC and control cell lines, CellTiter-Glo viability, 72 h; series mostly up to 46 µM
Procedure, shortened: as §1

MCC-26 = experiment: as above; settings: MCC and control cell lines, CellTiter-Glo viability, 72 h; series mostly up to 46 µM
Procedure, shortened: as §1

MKL-1 = experiment: as above; settings: MCC and control cell lines, CellTiter-Glo viability, 72 h; series mostly up to 46 µM
Procedure, shortened: as §1

MKL-2 = experiment: as above; settings: MCC and control cell lines, CellTiter-Glo viability, 72 h; series mostly up to 46 µM
Procedure, shortened: as §1

UISO = experiment: as above; settings: MCC and control cell lines, CellTiter-Glo viability, 72 h; series mostly up to 46 µM
Procedure, shortened: as §1

WaGa = experiment: as above; settings: MCC and control cell lines, CellTiter-Glo viability, 72 h; series mostly up to 46 µM
Procedure, shortened: as §1

C33A = experiment: Primary qHTS to identify gynecologic anti-cancer compounds using libraries of approved drugs and bioactive compounds (AID 1345084); settings: Gynecologic cancer cell panel viability, ATPlite luminescence, 48 h; series mostly up to 57.5 µM; further: nearly all actives have a fitted effect of over 55% in size
Procedure, shortened: (§2)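 Cells, 1,000 per well, were allowed to settle for 16 h at 37 C before compound addition. Five concentrations were tested for 48 h, and viability was read by ATPlite luminescence after 15 min at room temperature.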

CAOV3 = experiment: as above; settings: Gynecologic cancer cell panel viability, ATPlite luminescence, 48 h; series mostly up to 57.5 µM
Procedure, shortened: as §2

CASKI = experiment: as above; settings: Gynecologic cancer cell panel viability, ATPlite luminescence, 48 h; series mostly up to 57.5 µM
Procedure, shortened: as §2

Es-2 = experiment: as above; settings: Gynecologic cancer cell panel viability, ATPlite luminescence, 48 h; series mostly up to 57.5 µM
Procedure, shortened: as §2

HeLa = experiment: as above; settings: Gynecologic cancer cell panel viability, ATPlite luminescence, 48 h; series mostly up to 57.5 µM
Procedure, shortened: as §2

Hek293T [3] = experiment: as above; settings: Gynecologic cancer cell panel viability, ATPlite luminescence, 48 h, control line for the selectivity index; series mostly up to 57.5 µM
Procedure, shortened: as §2

JEG-3 = experiment: as above; settings: Gynecologic cancer cell panel viability, ATPlite luminescence, 48 h; series mostly up to 57.5 µM
Procedure, shortened: as §2

OV90 = experiment: as above; settings: Gynecologic cancer cell panel viability, ATPlite luminescence, 48 h; series mostly up to 57.5 µM
Procedure, shortened: as §2

PA-1 = experiment: as above; settings: Gynecologic cancer cell panel viability, ATPlite luminescence, 48 h; series mostly up to 57.5 µM
Procedure, shortened: as §2

SKOV3 = experiment: as above; settings: Gynecologic cancer cell panel viability, ATPlite luminescence, 48 h; series mostly up to 57.5 µM
Procedure, shortened: as §2

NIH3T3 [4] = experiment: qHTS assay to identify novel small-molecules to repurpose for Merkel cell carcinoma treatment (AID 1296009); settings: MCC and control cell lines, CellTiter-Glo viability, 72 h; at 44.8 µM (top of the series) unless noted; further: nearly all actives have a fitted effect of over 60% in size; further: potency means the concentration at half of the fitted maximal effect
Procedure, shortened: as §1
On the % scale 0 is the no-effect control and ±100 the full control effect.

O=C1CC(c2ccc(Cl)cc2)CC(=O)N1
inactive: max response (NIH3T3 [1]) -1.3% | outcome (HACAT) | outcome (HEK293T [2]) | Potency (MCC-13) | Potency (MCC-26) | Potency (MKL-1) | Potency (MKL-2) | Potency (UISO) | Potency (WaGa) | Potency (C33A) | Potency (CAOV3) | Potency (CASKI) | Potency (Es-2) | Potency (HeLa) | Potency (Hek293T [3]) | Potency (JEG-3) | Potency (OV90) | Potency (PA-1) | Potency (SKOV3)

CO[C@@]1(NC(=O)CSC[C@@H](N)C(=O)O)C(=O)N2C(C(=O)O)=C(CSc3nnnn3C)CS[C@@H]21
inactive: max response (NIH3T3 [1]) -3.38% | outcome (HACAT) | outcome (HEK293T [2]) | Potency (MCC-13) | Potency (MCC-26) | Potency (MKL-1) | Potency (MKL-2) | Potency (UISO) | Potency (WaGa) | Potency (C33A) | Potency (CAOV3) | Potency (CASKI) | Potency (Es-2) | Potency (HeLa) | Potency (Hek293T [3]) | Potency (JEG-3) | Potency (OV90) | Potency (PA-1) | Potency (SKOV3)

COC(=O)/C=C(/C)N
inactive: outcome (NIH3T3 [1]) | outcome (HACAT) | outcome (HEK293T [2]) | Potency (MCC-13) | Potency (MCC-26) | Potency (MKL-1) | Potency (MKL-2) | outcome (NIH3T3 [4]) | Potency (UISO) | Potency (WaGa) | Potency (C33A) | Potency (CAOV3) | Potency (CASKI) | Potency (Es-2) | Potency (HeLa) | Potency (Hek293T [3]) | Potency (JEG-3) | Potency (OV90) | Potency (PA-1) | Potency (SKOV3)

CCCCCC[C@@H](CCC)C(=O)O
inactive: outcome (NIH3T3 [1]) | outcome (HACAT) | outcome (HEK293T [2]) | Potency (MCC-13) | Potency (MCC-26) | Potency (MKL-1) | Potency (MKL-2) | outcome (NIH3T3 [4]) | Potency (UISO) | Potency (WaGa) | Potency (C33A) | Potency (CAOV3) | Potency (CASKI) | Potency (Es-2) | Potency (HeLa) | Potency (Hek293T [3]) | Potency (JEG-3) | Potency (OV90) | Potency (PA-1) | Potency (SKOV3)

NS(=O)(=O)c1ccc(N2CCCCS2(=O)=O)cc1
inactive: outcome (NIH3T3 [1]) | outcome (HACAT) | outcome (HEK293T [2]) | Potency (MCC-13) | Potency (MCC-26) | Potency (MKL-1) | Potency (MKL-2) | outcome (NIH3T3 [4]) | Potency (UISO) | Potency (WaGa) | Potency (C33A) | Potency (CAOV3) | Potency (CASKI) | Potency (Es-2) | Potency (HeLa) | Potency (Hek293T [3]) | Potency (JEG-3) | Potency (OV90) | Potency (PA-1) | Potency (SKOV3)

COc1cc(OC)nc(O[C@H](C(=O)O)C(OC)(c2ccccc2)c2ccccc2)n1
inactive: outcome (NIH3T3 [1]) | outcome (HACAT) | outcome (HEK293T [2]) | Potency (MCC-13) | Potency (MCC-26) | Potency (MKL-1) | Potency (MKL-2) | outcome (NIH3T3 [4]) | Potency (UISO) | Potency (WaGa) | Potency (C33A) | Potency (CAOV3) | Potency (CASKI) | Potency (Es-2) | Potency (HeLa) | Potency (Hek293T [3]) | Potency (JEG-3) | Potency (OV90) | Potency (PA-1) | Potency (SKOV3)

O=C(C1CCCCC1)N1CC(=O)N2CCCc3ccccc3C2C1 (stereo not drawn)
inactive: outcome (NIH3T3 [1]) | outcome (HACAT) | outcome (HEK293T [2]) | Potency (MCC-13) | Potency (MCC-26) | Potency (MKL-1) | Potency (MKL-2) | outcome (NIH3T3 [4]) | Potency (UISO) | Potency (WaGa) | Potency (C33A) | Potency (CAOV3) | Potency (CASKI) | Potency (Es-2) | Potency (HeLa) | Potency (Hek293T [3]) | Potency (JEG-3) | Potency (OV90) | Potency (PA-1) | Potency (SKOV3)

Cc1cc(O)c(C)c(C)c1O
inactive: outcome (NIH3T3 [1]) | outcome (HACAT) | outcome (HEK293T [2]) | Potency (MCC-13) | Potency (MCC-26) | Potency (MKL-1) | Potency (MKL-2) | outcome (NIH3T3 [4]) | Potency (WaGa) | Potency (C33A) | Potency (CAOV3) | Potency (CASKI) | Potency (Es-2) | Potency (HeLa) | Potency (Hek293T [3]) | Potency (JEG-3) | Potency (OV90) | Potency (PA-1) | Potency (SKOV3)

C[C@H]1C[C@@H]2[C@H]([C@@H](O)C[C@@]3(C)[C@H]2CC[C@]3(O)C(=O)CO)[C@@]2(C)C=CC(=O)C=C12
inactive: max response (NIH3T3 [1]) 0.285% | outcome (HACAT) | outcome (HEK293T [2]) | Potency (MCC-13) | Potency (MCC-26) | Potency (MKL-1) | Potency (MKL-2) | Potency (UISO) | Potency (WaGa) | Potency (C33A) | Potency (CAOV3) | Potency (CASKI) | Potency (Es-2) | Potency (HeLa) | Potency (Hek293T [3]) | Potency (JEG-3) | Potency (OV90) | Potency (PA-1) | Potency (SKOV3)

O=C(O)[C@H](O)[C@@H](O)[C@H](O[C@@H]1O[C@H](CO)[C@H](O)[C@H](O)[C@H]1O)[C@H](O)CO
inactive: max response (NIH3T3 [1]) -0.868% | outcome (HACAT) | outcome (HEK293T [2]) | Potency (MCC-13) | Potency (MCC-26) | Potency (MKL-1) | Potency (MKL-2) | Potency (UISO) | Potency (WaGa) | Potency (C33A) | Potency (CAOV3) | Potency (CASKI) | Potency (Es-2) | Potency (HeLa) | Potency (Hek293T [3]) | Potency (JEG-3) | Potency (OV90) | Potency (PA-1)

CCCc1ncc(C(=O)O)s1
inactive: outcome (NIH3T3 [1]) | outcome (HACAT) | Potency (MCC-13) | Potency (MCC-26) | Potency (MKL-1) | Potency (MKL-2) | outcome (NIH3T3 [4]) | Potency (UISO) | Potency (WaGa) | Potency (C33A) | Potency (CAOV3) | Potency (CASKI) | Potency (Es-2) | Potency (HeLa) | Potency (Hek293T [3]) | Potency (JEG-3) | Potency (OV90) | Potency (PA-1) | Potency (SKOV3)

O=C1Nc2cc(Cl)ccc2Oc2ccccc21
inactive: max response (NIH3T3 [1]) -1.14% | outcome (HACAT) | outcome (HEK293T [2]) | Potency (MCC-13) | Potency (MCC-26) | Potency (MKL-1) | Potency (MKL-2) | Potency (WaGa) | Potency (C33A) | Potency (CAOV3) | Potency (CASKI) | Potency (Es-2) | Potency (HeLa) | Potency (Hek293T [3]) | Potency (JEG-3) | Potency (OV90) | Potency (PA-1) | Potency (SKOV3)

CC(=O)N1CCN(c2ccc(O)cc2)CC1
inactive: outcome (NIH3T3 [1]) | outcome (HACAT) | Potency (MCC-13) | Potency (MCC-26) | outcome (NIH3T3 [4]) | Potency (C33A) | Potency (CAOV3) | Potency (CASKI) | Potency (Es-2) | Potency (HeLa) | Potency (Hek293T [3]) | Potency (JEG-3) | Potency (OV90) | Potency (PA-1) | Potency (SKOV3)
active: Potency (MKL-1) 8.41 µM | Potency (MKL-2) 7.5 µM | Potency (WaGa) 23.7 µM

O=C(O)c1cn(C2CC2)c2cc(Cl)c(F)cc2c1=O
inactive: outcome (NIH3T3 [1]) | outcome (HACAT) | Potency (MCC-13) | Potency (MCC-26) | Potency (MKL-1) | Potency (MKL-2) | outcome (NIH3T3 [4]) | Potency (UISO) | Potency (WaGa) | Potency (C33A) | Potency (CAOV3) | Potency (CASKI) | Potency (Es-2) | Potency (HeLa) | Potency (Hek293T [3]) | Potency (JEG-3) | Potency (OV90) | Potency (PA-1) | Potency (SKOV3)
